In the library only some 6.9% were active in any assay of this set; here they are far more common.
L3MBTL1 inh: inhibitors of human L3MBTL1; actives 0.66% (n = 230,000); AlphaScreen L3MBTL1–H3K9me1 peptide binding; AID 485360; Potency, µM (highest dose often 57.1 µM), usual class: inhibitors; Q9Y468; further: nearly all actives have a fitted effect of over 60% in size
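Read-out is AlphaScreen signal from streptavidin donor and nickel chelate acceptor beads (10 ug/mL final each) bridging L3MBTL1 (50 nM) and biotinylated K9-monomethylated H3(1-15) peptide (75 nM), after 30 min compound exposure at room temperature.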
HP1b chromo inh: inhibitors of HP1-beta chromodomain binding to methylated histone tails; P83916; AlphaScreen HP1-beta / biotin-H3K9me3 peptide binding; Potency, µM (top dose mostly 114 µM), hits mostly inhibitors; actives 0.56% (n = 390,000); AID 540317; further: nearly all actives have a fitted effect of over 70% in size
Target sequence (P83916 whole entry, looked up): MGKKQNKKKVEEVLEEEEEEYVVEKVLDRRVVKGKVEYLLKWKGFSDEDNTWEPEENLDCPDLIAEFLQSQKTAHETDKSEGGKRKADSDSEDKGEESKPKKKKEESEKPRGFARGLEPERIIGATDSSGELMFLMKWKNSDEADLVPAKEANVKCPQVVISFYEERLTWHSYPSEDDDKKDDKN
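AlphaScreen: HP1-beta (50 nM) preformed 30 min with biotin-H3(1-18)K9me3 peptide (50 nM) in PBS pH 7.4, 0.01% Tween-20. Compound added for 30 min at RT, then streptavidin donor/nickel chelate acceptor beads (10 ug/mL) for 30 min.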
BAZ2B block: blocks human BAZ2B. Potency, µM (doses to about 114 µM), actives largely listed as inhibitors. AlphaScreen BAZ2B-H3K14Ac peptide displacement. actives 4.4% (n = 360,000). Q9UIF8. AID 504333; further: nearly all actives have a fitted effect of over 60% in size
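Multi-concentration screen (max 110 uM) measuring displacement of acetylated histone H3 peptide from BAZ2B by AlphaScreen, using 50 nM protein, 50 nM peptide and 10 ug/mL streptavidin donor plus Ni-chelate acceptor beads.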
VDR inh: vitamin D3 receptor (human) inhibition; P11473; VDR-SRC2-3 peptide fluorescence polarization, 2 h; Potency, µM, hits mostly inhibitors; actives 0.93% (n = 400,000); AID 504847
Target sequence (P11473 whole entry, looked up): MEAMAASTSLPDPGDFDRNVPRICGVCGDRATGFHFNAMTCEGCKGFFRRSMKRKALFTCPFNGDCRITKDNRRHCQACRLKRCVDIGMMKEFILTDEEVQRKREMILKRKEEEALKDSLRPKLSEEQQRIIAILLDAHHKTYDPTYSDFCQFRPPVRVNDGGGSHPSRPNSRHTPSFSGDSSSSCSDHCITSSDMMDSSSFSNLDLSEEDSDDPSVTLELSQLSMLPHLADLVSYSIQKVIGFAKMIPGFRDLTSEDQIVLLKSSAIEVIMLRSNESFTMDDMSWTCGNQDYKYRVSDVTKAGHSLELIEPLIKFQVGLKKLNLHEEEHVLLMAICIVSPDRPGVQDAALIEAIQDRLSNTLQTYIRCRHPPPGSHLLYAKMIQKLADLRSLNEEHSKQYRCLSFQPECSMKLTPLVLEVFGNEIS
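Compounds are added to VDR with labelled SRC2-3 coactivator peptide and held 2 h at room temperature. Inhibition of the VDR–peptide interaction is then read as a change in fluorescence polarization.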
JMJD2A Tudor: inhibitors of human JMJD2A Tudor domain; AlphaScreen JMJD2A-Tudor / H3K4me3 peptide binding; Potency, µM (series often up to 114 µM), most hits filed as inhibitors; actives 4.4% (n = 390,000); further: nearly all actives have a fitted effect of over 50% in size
PLK1 PBD inh: inhibitors of human PLK1 polo-box domain binding; P53350; Plk1 PBD binding of FITC phosphopeptide, fluorescence polarization; Potency, µM, actives largely listed as inhibitors; actives 2.8% (n = 360,000); AID 720504; further: series mostly up to about 57 µM; nearly all actives have a fitted effect of over 65% in size
TbPYK confirm: confirmation of Trypanosoma brucei pyruvate kinase inhibitors. recombinant TbPYK, Kinase-Glo ATP luminescence. AID 720569. Potency, µM (doses to about 76.9 µM), most hits filed as inhibitors. shares compounds with PLK1 PBD inh. actives 67% (n = 890); further: nearly all actives have a fitted effect of over 70% in size
TbPYK ADP-Glo: orthogonal confirmation of Trypanosoma brucei pyruvate kinase inhibitors; Potency, µM (titrated, usually from 76.9 µM), most hits filed as inhibitors; actives 62% (n = 890); shares compounds with PLK1 PBD inh; recombinant TbPYK, ADP-Glo luminescence, 60 min; further: nearly all actives have a fitted effect of over 75% in size
Each line names hits and unclear results; the compound was inactive in the other large screens (follow-up assays come after a bar, where shown). The call rests on the fitted dose curve; in most records, active means well fitted curve in the direction sought with a large enough effect; inconclusive means small, poorly fitted or top-dose-only effect, or another doubt; inactive means no such curve, though single readings can be large; an effect the other way counts as inactive or inconclusive.

Cc1ccc2c(c1)=NC(=O)/C(=C/c1c(O)[nH]c(=O)[nH]c1=O)C=2	VDR inh 79µM, PLK1 PBD inh 15µM (no result: L3MBTL1 inh) | TbPYK confirm 25µM | TbPYK ADP-Glo 22µM
NC1CCc2cc(O)c(O)cc2C1 (configuration not stated)	HP1b chromo inh inconclusive, JMJD2A Tudor 11µM | TbPYK confirm inactive | TbPYK ADP-Glo 28µM
O=C(O)c1cccc2nc3ccccc3nc12	none
COc1cc2c(cc1OC)-c1c(OC)c(OC)cc3c1[C@H](C2)N(C)CC3	JMJD2A Tudor inconclusive
CC(C)[N+](C)(C)CC(O)CN(c1ccccc1)c1ccccc1 (configuration not stated)	JMJD2A Tudor inconclusive
O=C1NC(=O)C(=Cc2cccc(OCCOc3ccccc3)c2)C(=O)N1	VDR inh inconclusive, JMJD2A Tudor inconclusive, PLK1 PBD inh 2.7µM (no result: L3MBTL1 inh) | TbPYK confirm inconclusive | TbPYK ADP-Glo inconclusive
CN(C)c1ccc(/C=C/C=C2/C(=O)NC(=O)N(c3ccccc3)C2=O)cc1	L3MBTL1 inh inconclusive, HP1b chromo inh 16µM, BAZ2B block 13µM, JMJD2A Tudor inconclusive, PLK1 PBD inh inconclusive | TbPYK confirm 25µM | TbPYK ADP-Glo inactive
O=C1NC(=O)C(=Cc2coc3ccc(O)cc3c2=O)C(=O)N1	BAZ2B block inconclusive, VDR inh inconclusive, PLK1 PBD inh 27µM | TbPYK confirm 14µM | TbPYK ADP-Glo inconclusive
CCOC(C(=O)OCCC[N+](C)(CC)CC)(c1ccccc1)c1ccccc1	none (no result: L3MBTL1 inh)
C[C@H]1O[C@@H](O[C@H]2[C@@H](O)C[C@H](O[C@H]3[C@@H](O)C[C@H](O[C@H]4CC[C@]5(C)C6CC[C@]7(C)[C@@H](C8=CC(=O)OC8)CC[C@]7(O)C6CC[C@@H]5C4)O[C@@H]3C)O[C@@H]2C)C[C@H](O)[C@@H]1O (some centres not stated)	none (no result: L3MBTL1 inh, HP1b chromo inh, BAZ2B block, JMJD2A Tudor, PLK1 PBD inh)
CCN1CCN(c2ccc([N+](=O)[O-])cc2C=C2C(=O)NC(=O)NC2=O)CC1	HP1b chromo inh inconclusive, VDR inh inconclusive, PLK1 PBD inh 11µM | TbPYK confirm 20µM | TbPYK ADP-Glo inconclusive
O=C(Oc1ccccc1)N1CCC[C@@]2(CCN(C(c3ccccc3)c3ccccc3)C2)C1	none (no result: L3MBTL1 inh, HP1b chromo inh, BAZ2B block, JMJD2A Tudor, PLK1 PBD inh)
COC1CC(=C(c2cccs2)c2cccs2)C[N+](C)(C)C1 (configuration not stated)	none (no result: L3MBTL1 inh, HP1b chromo inh, BAZ2B block, JMJD2A Tudor, PLK1 PBD inh)
O=C(O)CCn1cc(C=C2C(=O)NC(=O)NC2=O)c(-c2cc3ccccc3oc2=O)n1	BAZ2B block inconclusive, PLK1 PBD inh 15µM | TbPYK confirm 11µM | TbPYK ADP-Glo 32µM
CN(C)CCN=Cc1c(O)n(Cc2ccco2)c(=O)[nH]c1=O	BAZ2B block inconclusive
CCOP(=O)(C1=C(O)C(=O)C(C(C)(C)C)=CC1=O)c1ccccc1 (configuration not stated)	VDR inh inconclusive, PLK1 PBD inh inconclusive (no result: L3MBTL1 inh) | TbPYK confirm inconclusive | TbPYK ADP-Glo inconclusive
O=C(CCn1c(=O)oc2ccccc21)N1CCC2(CC1)OCCO2	none | TbPYK confirm inactive | TbPYK ADP-Glo inactive
COc1cc(O)c(C(=O)O)c(-c2cc(O)c(O)cc2C)c1	HP1b chromo inh inconclusive, BAZ2B block 56µM, JMJD2A Tudor 13µM, PLK1 PBD inh inconclusive (no result: L3MBTL1 inh) | TbPYK confirm 2µM | TbPYK ADP-Glo 10µM
Cc1ccc(N2C(=O)NC(=O)/C(=C/c3ccc(-c4ccc(C(=O)O)c(Cl)c4)o3)C2=O)cc1	BAZ2B block inconclusive, VDR inh inconclusive, PLK1 PBD inh 1.3µM (no result: L3MBTL1 inh) | TbPYK confirm 7.1µM | TbPYK ADP-Glo 14µM
CNc1ccc(C(=O)CC(O)CCC(C)C2OC(=O)CC(O)CC(=O)CC(O)CC(O)CC(O)CC(O)CC3(O)CC(O)C(C(=O)OC)C(CC(O[C@@H]4OC(C)C(O)C(N)C4O)/C=C/C=C/C=C/C=C/C=C/C=C/C=C/C2C)O3)cc1 (some centres not stated)	none (no result: L3MBTL1 inh, HP1b chromo inh, BAZ2B block, JMJD2A Tudor, PLK1 PBD inh)
CC(C)CCNC(=O)CN1C(=O)CN=C(c2ccccc2)c2ccccc21	none (no result: L3MBTL1 inh)
O=c1[nH]c(=S)n(Cc2ccco2)c(O)c1C=NCc1cccs1	HP1b chromo inh inconclusive, BAZ2B block 5µM, JMJD2A Tudor inconclusive (no result: L3MBTL1 inh) | TbPYK confirm inconclusive | TbPYK ADP-Glo inactive
CCN1C[C@@]2(COC)C3[C@@H](OC)C4[C@@H]1C3([C@@H]1C[C@]3(O)[C@H](OC(=O)c5ccccc5)[C@@H]1[C@]4(OC(C)=O)[C@@H](O)[C@@H]3OC)[C@H](OC)C[C@H]2O	none (no result: L3MBTL1 inh, HP1b chromo inh, BAZ2B block, JMJD2A Tudor, PLK1 PBD inh)
CC1=Nc2ccccc2/C1=C/c1c(O)[nH]c(=O)[nH]c1=O	BAZ2B block inconclusive, PLK1 PBD inh inconclusive
Cc1ccc(N2C(=O)NC(=O)/C(=C\c3ccoc3)C2=O)cc1	L3MBTL1 inh inconclusive, BAZ2B block inconclusive, PLK1 PBD inh inconclusive | TbPYK confirm inconclusive | TbPYK ADP-Glo inconclusive
COC(=O)C1=C(C(=O)OC)SC2(S1)C(C(=O)OC)=C(C(=O)OC)Sc1c2ssc1=O	HP1b chromo inh 16µM, VDR inh 2µM, JMJD2A Tudor 40µM, PLK1 PBD inh 1.2µM (no result: L3MBTL1 inh, BAZ2B block) | TbPYK confirm 11µM | TbPYK ADP-Glo 14µM
CC(=O)OCC1=C[C@H]2[C@@H]3C(C)(C)[C@]3(OC(=O)Cc3ccccc3)C[C@@H](C)[C@]2(O)[C@@H]2C=C(C)C(=O)[C@@]2(O)C1	none (no result: L3MBTL1 inh, HP1b chromo inh, BAZ2B block, JMJD2A Tudor, PLK1 PBD inh)
NC(N)=NOCC[C@H](N)C(=O)O	none (no result: L3MBTL1 inh, HP1b chromo inh, BAZ2B block, JMJD2A Tudor, PLK1 PBD inh)
Cc1ccc(N2C(=O)CC(=O)NC2=O)cc1	none (no result: L3MBTL1 inh)
C[C@H](CO)N1C[C@H](C)[C@@H](CN(C)Cc2ccc(-c3ccccc3)cc2)Oc2c(NC(=O)c3ccncc3)cccc2C1=O	JMJD2A Tudor inconclusive (no result: BAZ2B block)

Screens as filed in PubChem.
